Several values for one entry are separate records, joined by “and”; a condition that tells them apart may be missing. Identical values can stand only once. Activity calls are given as the source filed them.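 Rule for the calls: active = relative GCLC transcription at 1 µM of at least 250%; inconclusive = relative GCLC transcription at 1 µM between 200% and 250%; inactive = relative GCLC transcription at 1 µM under 200%.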
Test: qHTS of Nrf2 Activators: Hit Validation in GCLC Induction Assay
Settings: Hepa1c1c7 cells, GCLC mRNA qPCR, 24 h; at 1 µM; stronger effect = higher value
Text: Many diseases have some form of oxidative stress injury and ties to inflammation, causing a host of problems for the patient. The antioxidant response element (ARE) plays an important role in alleviating the harmful effects of oxidative stress. The antioxidant response element (ARE) is a transcriptional regulatory element involved in the activation of genes coding for a number of antioxidant proteins and detoxifying enzymes. These enzymes work in concert to protect tissues from oxidative insults and chemical toxicities in human hepatocytes and immune cells. The protective effects of ARE activation are primarily triggered through Nrf2 (NF-E2-related factor) binding to and activating AREs. It is known that Nrf2 controls the production of over 250 antioxidant and detoxification proteins (Hu et al., 2006), thereby protecting tissues by increasing cellular antioxidant content and suppressing inflammatory signaling pathways. The transcription factor Nrf2 is a central link between oxidative chemicals, such as phenolic antioxidants and electrophilic compounds, and the activation of ARE. Nrf2 levels are constitutively low as a consequence of its interaction with Keap1, which targets its degradation (Zipper and Mulcahy, 2002). Electrophiles react with key cysteine residues in Keap1, releasing Nrf2 and allowing its translocation to the nucleus. Once within the nucleus, Nrf2 complexes with coactivators such as p300, and binds to the AREs to induce gene transcription of cytoprotective enzymes, resulting in the prevention of toxicity. Activation of Nrf2 protects tissues by increasing cellular antioxidant content and suppressing inflammatory signaling pathways. Identifying novel and potent Nrf2 activators by using the AREc32 cell line to detect ARE activation by small molecules will lead to the identification and development of probes to study protective pathways in multiple tissues. These specific probes are essential to study the ARE pathway, and eventually to determine whether this pathway does activate genes that could protect against a host of diseases, including cardiovascular diseases, obesity, diabetes, Alzheimer's, and Parkinson's disease. This project's aim is to identify novel and potent Nrf2 activators by using the AREc32 cell line to detect ARE activation by small molecules, which will lead to the identification and development of probes to study the ARE pathway. Compounds that were identified in the primary screen were tested in this secondary assay to assess whether a hit also activates Nrf2 transcription of the target gene GCLC. NIH Chemical Genomics Center [NCGC] NIH Molecular Libraries Probe Centers Network [MLPCN] MLPCN Grant: DK081461 Assay Submitter (PI): Curtis Klaassen, University of Kansas Medical Center
Hepac1c7 cells were seeded into 24-well plates at a density of 30,000 cells/well in 1 mL complete media per well and cultured overnight to allow attachment. Cells were treated the next day with compounds (1 uM)or positive control for 24 h. Total RNA samples were then isolated by using RNAzol B reagent (Tel-Test, Inc., Friendswood, TX) according to the manufacturer's protocol. Total RNAs were reverse-transcribed into cDNA by High Capacity cDNA Archive Kits (Applied Biosystems, Foster City, CA) and the resulting cDNA was used for real-time PCR analysis using SYBR(R) Green PCR Master Mix in a 7900HT Fast Real-Time PCR System.

Relative GCLC transcription, inactive:
Cc1nc(NCc2ccco2)nc2c1C(=O)CC(C)C2 (stereo not given) 158%, CS(=O)(=O)c1nc(S(=O)(=O)c2ccc(Cl)cc2)c(N2CCOCC2)s1 148%, COc1ccc(NC(=O)c2cc(-c3ccco3)on2)c(OC)c1 155%, COC(=O)c1c(NC(=O)c2ccccc2)sc(C(N)=O)c1C 120%, Clc1ccc2c(NCc3ccccn3)ncnc2c1 181%, O=C(Nc1ncnc2sc3c(c12)CCC3)c1ccco1 122%, COc1ccc(NC(=O)c2cc(-c3cccs3)on2)c(OC)c1 157%, O=C(Nc1ncnc2sc3c(c12)CCCCC3)c1ccco1 109% and 134%

Relative GCLC transcription, 369%:
O=C(Nc1cccc2ncccc12)c1ccc(Cl)cc1

Relative GCLC transcription, 461%:
COc1ccccc1NC(=O)c1cc(Cl)nc2ccccc12
